{"source": "PubChem BioAssay (Tox21)", "note": "Values joined by “and” are separate entries in the source; they are usually repeats but may differ in a detail not shown here. Equal values may be shown once. Results filed as inconclusive are left out. Entries that show only a call come without a potency. More than one record can exist for a structure, and the calls need not agree. Active and inactive are the calls of the source. Calls come from the whole dose curve; as a rule, active = well fitted cell-killing curve with a large enough effect in the repeat runs; inconclusive = weak or mixed curves, or effect the other way; inactive = no such curve, though single readings can be large or run the other way. Potency is the fitted concentration of half-maximal effect.", "data": [{"experiment": "qHTS assay for identifying genotoxic compounds that show differential cytotoxicity against isogenic chicken DT40 cell lines with known DNA damage response pathways - wild type cell line (AID 743012); note: nearly all actives have a fitted effect of over 60% in size", "details": "DT40 wild type chicken cells viability, CellTiter-Glo, 40 h; series mostly up to 68.4 µM", "from_the_text": "U.S. Tox21 Program National Center for Advancing Translational Sciences [NCATS] NIH Chemical Genomics Center [NCGC] U.S. Environmental Protection Agency [EPA] National Institutes of Environmental Health Sciences [NIEHS] National Toxicology Program [NTP] U.S. Food and Drug Administration [FDA] Tox21 Assay Overview: DNA repair pathways play a critical role in cellular homeostasis by repairing DNA damage induced by endogenous processes and xenobiotics. Isogenic chicken DT40 cell lines deficient in different DNA repair pathways can be used to identify genotoxic compounds and aid in characterizing the nature of the DNA damage induced. Two DNA repair-deficient cell lines with disrupted genes, Rad54/Ku70 or Rev3, were used to screen the Tox21 10K compound library. Possible genotoxicity was based on the presence of a significant increase in cytotoxicity in one or more of the DNA repair-deficient cell lines compared to that observed in the parental DNA repair-proficient cell line. CellTiter Glo viability assay (Promega, Madison, WI) was used to measure cell viability in these cells after compound treatment. This assay includes the data from the wild type cell line.\nTox21 Assay Protocol Summary: 300 DT40 wild type cells in 5 uL/well were dispensed into white, solid-bottom 1536-well plates using a Multidrop Combi (ThermoFisher Scientific, Waltham, MA) dispenser. After the assay plates were incubated at 37 C/5% CO2 for approximately 0.5 hour, 23 nL of compounds dissolved in DMSO, positive controls or DMSO only was transferred into the assay plate by a pintool work station (Kalypsys, San Diego, CA). The assay plates were incubated at 37 C/5% CO2 for 40 hours. After 5 uL per well of CellTiter-Glo reagent was added into each well of the assay plates, the plates were incubated for 30 min at room temperature and the luminescence intensity of the plates was measured using a ViewLux (PerkinElmer, Shelton, CT) plate reader.", "values": [{"smiles": "Nc1cccc(C(F)(F)F)c1", "Potency": "inactive"}, {"smiles": "Brc1ccc(Oc2ccc(Br)cc2)cc1", "Potency": "inactive"}, {"smiles": "CS(=O)(=O)c1ccc(Cl)cc1", "Potency": "inactive"}, {"smiles": "CN=C(NC#N)NCCSCc1nc[nH]c1C", "Potency": "inactive"}, {"smiles": "CC1=CC(=O)CC(C)(C)C1", "Potency": "inactive"}, {"smiles": "CC1(C)C(=O)N(Cl)C(=O)N1Cl", "Potency": "inactive"}, {"smiles": "CCCCCNCCCCC", "Potency": "inactive"}, {"smiles": "CCN(CC)CCNC(=O)c1ccc(N)cc1", "Potency": "inactive"}, {"smiles": "CC(C)(C)NC[C@H](O)COc1nsnc1N1CCOCC1", "Potency": "inactive"}, {"smiles": "c1cnc2c(c1)ccc1cccnc12", "Potency": "3.09 µM (active) and 1.54 µM (active) and 3.86 µM (active)"}, {"smiles": "CC1(C)[C@@H](O[C@H]2O[C@H](C(=O)O)[C@@H](O)[C@H](O)[C@H]2O[C@@H]2O[C@H](C(=O)O)[C@@H](O)[C@H](O)[C@H]2O)CC[C@]2(C)[C@H]3C(=O)C=C4[C@@H]5C[C@@](C)(C(=O)O)CC[C@]5(C)CC[C@@]4(C)[C@]3(C)CC[C@@H]12", "Potency": "inactive"}, {"smiles": "OC1CCCCC1", "Potency": "inactive"}, {"smiles": "C=C1C[C@]23C[C@@]1(O)CC[C@H]2[C@@]12C=C[C@H](O)[C@@](C)(C(=O)O1)[C@H]2[C@@H]3C(=O)O", "Potency": "inactive"}, {"smiles": "Oc1ccc(Cc2ccccc2O)cc1", "Potency": "inactive"}, {"smiles": "OCC(CO)(CO)CO", "Potency": "inactive"}, {"smiles": "CCCCCCC(=O)O", "Potency": "inactive"}, {"smiles": "Cc1cc(C)c(O)c(C)c1", "Potency": "inactive"}, {"smiles": "CC/C(C)=N/O", "Potency": "inactive"}, {"smiles": "NCCNCCNCCN", "Potency": "inactive"}, {"smiles": "O=C1CCCCCCCCCCC1", "Potency": "inactive"}, {"smiles": "O=Cc1ccc(CO)o1", "Potency": "inactive"}, {"smiles": "CC(C)=CCC/C(C)=C/C=O", "Potency": "inactive"}, {"smiles": "N[C@@H](Cc1cc(I)c(Oc2ccc(O)c(I)c2)c(I)c1)C(=O)O", "Potency": "29.8 µM (active) and inactive"}, {"smiles": "O=C1OC(=O)c2c(Cl)c(Cl)c(Cl)c(Cl)c21", "Potency": "inactive"}, {"smiles": "CC(=O)OC/C=C(\\C)CCC=C(C)C", "Potency": "inactive"}, {"smiles": "C=C(C)CC(C)(C)C", "Potency": "inactive"}, {"smiles": "CC(=O)OC[C@H]1O[C@@](COC(C)=O)(O[C@H]2O[C@H](COC(C)=O)[C@@H](OC(C)=O)[C@H](OC(C)=O)[C@H]2OC(C)=O)[C@@H](OC(C)=O)[C@@H]1OC(C)=O", "Potency": "inactive"}, {"smiles": "COC(=O)/C=C\\C(=O)OC", "Potency": "inactive"}, {"smiles": "CO[Si](CCCNCCN)(OC)OC", "Potency": "inactive"}, {"smiles": "C=CC(C)(C)C", "Potency": "inactive"}, {"smiles": "CCOC(=O)CC(=O)OCC", "Potency": "inactive"}, {"smiles": "O=[N+]([O-])c1cc(C(F)(F)F)ccc1Cl", "Potency": "inactive"}, {"smiles": "O=C1O[C@H]([C@H](O)CO)C(O)=C1O", "Potency": "inactive"}, {"smiles": "NC(=O)NC(N)=O", "Potency": "inactive"}, {"smiles": "Cc1ccncc1", "Potency": "inactive"}, {"smiles": "CCCCCCCCCCCCCC(=O)O", "Potency": "inactive"}, {"smiles": "Cc1cc(C)cc(O)c1", "Potency": "inactive"}, {"smiles": "C[n+]1ccn(CCO)c1", "Potency": "inactive"}, {"smiles": "Nc1cccc(N)n1", "Potency": "inactive"}, {"smiles": "O=C(O)Cc1c[nH]c2ccccc12", "Potency": "inactive"}]}]}
